# In PubChem BioAssay (NCI):
# The panel holds about 83,000 compounds, 20% with a hit somewhere; the sample as a whole holds those more often.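 Negative percent growth values reflect cell death: -40 means 40% of the cells present at the start died, and -100 means all died.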 Unmarked numbers belong to inactive results. Activity calls are given as the source filed them. The calls were made as follows: active = growth percent below 10; inactive = the rest.
# Test system: MDA-MB-468 breast
# Test: NCI-60 one-dose screen, 48 h (100 = growth as untreated, 0 = no growth, -100 = all killed)
# Details: 10 µM unless noted
row,Compound,growth
1,Nc1ccc(S(=O)(=O)Nc2ccnn2-c2ccccc2)cc1,107%
2,CC(=O)Cc1ccccn1,120%
3,CC(C)(C)c1cc(C(=O)N2CCC(C(=O)NCCN)CC2)cc(C(C)(C)C)c1,82.4%
4,OCC1C2C=CC(C2)C1CO (stereo unspecified),98.4%
5,O=C(NCCc1nccs1)c1cnc2c(S)cccc2c1,16.5%
6,Cc1sc2nc3[nH]/c(=C\c4ccc(Cl)cc4)c(=O)n3c(=O)c2c1C,101%
7,O=S(=O)(NCCCNc1nccc(-c2[nH]c(-c3ccccc3)nc2-c2ccc(F)c(O)c2)n1)c1cccc(F)c1,66.5%
8,O=C1/C(=C/c2ccc([N+](=O)[O-])o2)Oc2ccccc21,-50.9% (active)
9,CCn1cc(C(=O)O)c(=O)c2cc(F)c(N3CCN(S(=O)(=O)c4ccc(OC)c(OC)c4)CC3)cc21,100%
10,CC1(C)N=C(N)N=C(N)N1c1cccc(CCc2ccccc2)c1,16.6%
11,C=CCSSc1ncnc2c1ncn2C1OC(CO)C(O)C1O (stereo unspecified),7.11% (active)
12,CC(=O)Oc1csc(N(C(C)=O)c2cccc(C(F)(F)F)c2)n1,92.1%
13,CC1=NN(c2cccc(S(N)(=O)=O)c2)C(=O)C1,95.6%
14,OC(c1cc2cc(Cl)c(Cl)cc2c2cc(C(F)(F)F)ccc12)C1CCCCN1 (stereo unspecified),-92.2% (active)
15,O=C(N/N=C/c1ccc(F)cc1)c1[nH]c2ccc(I)cc2c1-c1ccccc1,17.8%
16,CCOC(=O)/C(C#N)=C(/CC)OCC,113%
